Experimental data: the supplement of paper PMC6555819

Columns and labels:
Assay in all cases: PBM binding z-score (relative to random genomic background probes); higher = stronger binding; sequences stand for … in GC…GCGATTGACAGCGTAGAATGAAGG
[1] = test system: PPARg:RXRa DBDmut IVT, anti-RXR (DBD mutation: RXRa K156A/R161A, NR concentration 270 nM, RXRa partner concentration 90 nM)
Method in brief: (§1)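 Binding z-scores were set against random background probes. The data came from custom Agilent 4×180K protein-binding microarrays carrying double-stranded probes with 34-nt variable regions, incubated 1 h with ligand-free nuclear receptor dimers. Partner-specific antibodies detected binding, and scanned fluorescence was regression-normalized.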

[2] = test system: PPARg:RXRa IVT, anti-PPARg (NR concentration 270 nM, RXRa partner concentration 90 nM)
Method in brief: as §1

[3] = test system: PPARg DBDmut:RXRa IVT, anti-PPARg (DBD mutation: PPARg1 K132A/R137A, NR concentration 270 nM, RXRa partner concentration 90 nM)
Method in brief: as §1

[4] = test system: PPARg DBDmut IVT, anti-PPARg (DBD mutation: PPARg1 K132A/R137A, NR concentration 270 nM)
Method in brief: as §1

[5] = test system: PPARg homodimer (NR concentration 180 nM)
Method in brief: as §1

[6] = test system: PXR:RXRa (NR concentration 270 nM, RXRa partner concentration 90 nM)
Method in brief: as §1

[7] = test system: PXR homodimer (NR concentration 270 nM)
Method in brief: as §1

[8] = test system: RARa:RXR (NR concentration 270 nM, RXRa partner concentration 90 nM)
Method in brief: as §1

[9] = test system: RARa homodimer (NR concentration 270 nM)
Method in brief: as §1

[10] = test system: RARb:RXRa (NR concentration 270 nM, RXRa partner concentration 90 nM)
Method in brief: as §1

| Sequence | PBM binding z-score [1] | PBM binding z-score [2] | PBM binding z-score [3] | PBM binding z-score [4] | PBM binding z-score [5] | PBM binding z-score [6] | PBM binding z-score [7] | PBM binding z-score [8] | PBM binding z-score [9] | PBM binding z-score [10] |
| --- | --- | --- | --- | --- | --- | --- | --- | --- | --- | --- |
| CCTAGTTGGACAAGGTCACACACGCTATAGGTAC | 0.793 | 2.52 | 0.526 | 0.701 | 3.15 | 3.9 | 1.97 | 4.4 | 2.1 | 3.85 |
| TCATATAGGTAAAAGGTGAAAGGCGGTGTGGTAA | 5.24 | 5.21 | 3.35 | 1.06 | 2.76 | 1.69 | 0.582 | 2.48 | 1.28 | 1.79 |
| CCTAACAGGCCAGGGTCACTCAAGCATTTCGCTT | 0.296 | 0.882 | -0.338 | -0.618 | 1.4 | 2.58 | -0.222 | 3.26 | 0.384 | 2.85 |
| CCTACTGGGCCGAAGGTCATTGATTCCAATGCTC | 1.48 | 5.21 | -0.502 | -0.797 | 1.81 | 2.9 | 0.597 | 3.05 | 0.247 | 2.88 |
| TAGCCTAGGTCATTCGGGCCAGTATAGTGTCGGC | 1.8 | 2.76 | -0.115 | -0.745 | 0.969 | 2.11 | 0.189 | 2.39 | -0.428 | 3.74 |
| AGTCAAAGTTCACTGGGTAACGTAAGATTCAGCT | 2.75 | 4.82 | 1.38 | 0.335 | 2.63 | 4.4 | 3.47 | 3.63 | 1.43 | 4.81 |
| ATATCTAGGTAAAGATAGTTCAGTGAATGCAAAT | 5.82 | 5.59 | 2.76 | 1.53 | 1.12 | 0.896 | 0.584 | 0.384 | 0.705 | 0.775 |
| ATAGGTAGGTTACATCCGGGTCATTCAGGCTATG | 3.73 | 3.91 | 0.843 | 0.221 | 1.99 | 3.53 | 3.04 | 3.51 | 1.15 | 2.39 |
| GGAACGAGGGCAGAGTTGATAGCATCTGTCGACG | 2.1 | 2.85 | 0.19 | -0.602 | 0.635 | -0.0229 | -0.145 | -0.365 | -0.977 | 1.68 |
| ATCGAAAGGTCGACGAGGTGAGTATACACCGTTT | 0.442 | 1.82 | 0.853 | 1.45 | 1.32 | 3.15 | 0.642 | 4.09 | 1.19 | 3.73 |
| CCTACTGGGCCATTCAGAGTTCATTGATCATATG | 4.56 | 3.73 | -0.222 | 0.266 | 0.849 | 4.72 | 8.94 | 1.75 | -0.457 | 1.82 |
| CAAACTAGGTCACCGGAAGGTCAAAGCCCGCATG | 8.25 | 8.78 | 2.12 | 2.03 | 5.32 | 5.67 | 1.53 | 7.16 | 2.71 | 5.32 |
| CCTTCTGGGCCAAGGTCATTGATCAGTCAAAGCA | 3.79 | 4.03 | -0.283 | -0.969 | 1.45 | 3.33 | 1.12 | 3.11 | -0.215 | 3.39 |
| GTACCAAGGTCAATAGGTCGTTGATGAGTAGGCG | 2.92 | 4.42 | -0.00557 | 0.159 | 2.8 | 4.09 | 0.916 | 4.91 | 0.768 | 5.2 |
| CTACCACGGTGAACAAGGTCGTTGATTACTATTC | 0.771 | 0.788 | -0.025 | -0.267 | 0.744 | 1.44 | 1.01 | 1.15 | 0.251 | 0.76 |
| TCTTGTAGATCAACAGGATGTTAAGAAAGATCGA | 1.7 | 0.652 | 0.783 | 1.26 | -0.565 | 0.147 | -0.381 | 0.44 | 0.0345 | -0.191 |
| TCTAGTTGGTAAAAGGTCACACACTCGAAATGCG | 3.1 | 5.1 | 1.72 | 2.8 | 5.34 | 5.37 | 2.68 | 6.35 | 5.12 | 4.93 |
| AACTCTAGGTAACAAGTTCAGTGAAAGAGAGGAC | 3.33 | 2.65 | 0.517 | 0.445 | 0.677 | 1.37 | 1.37 | 0.703 | 0.522 | 1.4 |
| ATCTCTGGGTAACAAGTTCAGTGAAAGAGAGGAC | 2.93 | 2.94 | 0.76 | 0.979 | 1.27 | 1.87 | 1.92 | 0.922 | 1.24 | 1.75 |
| TTAACAAGGTGAAGGTCGTTGATCCCTCTGTAGA | 2.79 | 3.4 | 0.419 | 0.266 | 0.4 | 1.35 | 0.014 | 1.82 | -0.625 | 2.03 |
| TCATATAGGTAAAAGGCGAAAGTCGGTGTGGTAA | 3.92 | 3.21 | 0.28 | 0.103 | 0.768 | 0.309 | 0.159 | 0.628 | 0.926 | 0.164 |
| GCTTGTAGACCAAGGTTAAGAAAGACTAAGCTAA | 1.25 | 0.819 | 0.464 | 0.161 | -0.164 | 0.252 | -0.358 | 0.313 | 0.313 | 0.654 |
| ATATGTAGGTTAAGGGTCATTCATGTTGGTTCGC | 7.75 | 8.04 | 2.47 | 1.44 | 3.15 | 4.77 | 1.38 | 5.63 | 2.15 | 3.6 |
